According to PubChem BioAssay (NCATS):
Records with an inconclusive call do not appear. A call without a number means that no potency is given here. The source made the active and inactive calls. Calls come from the whole dose curve; as a rule, active = well fitted curve in the direction sought with a large enough effect; inconclusive = small, poorly fitted or top-dose-only effect, or another doubt; inactive = no such curve, though single readings can be large; an effect the other way counts as inactive or inconclusive.

Tested on: not listed separately
Experiment: qHTS Assay for Lipid Storage Modulators (AID 1519)
Details: Drosophila S3 cells, BODIPY lipid droplet/cell ratio, laser cytometry; measured here: lipid channel max response; cells loaded with oleic acid
In short: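 Cells seeded at 5,000 per well were treated with compounds over a concentration series and loaded with oleic acid (400 uM, as added). Lipid droplet fluorescence (488 nm excitation, 500-530 nm channel) was read by laser-scanning cytometry and normalized to 20 uM Triacsin C.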

SMILES | max response [%]
COc1ccc(C(=O)N2CCC3(CC2)CCN(c2ccncc2)CC3)cc1 | 14
CC(C)CN1CC2(CCN(C(=O)c3csnn3)CC2)C1 | -0.0505
Cn1cccc1C(=O)N1CCC2(CCCN(C(=O)Nc3cccc(F)c3)C2)CC1 | 6.22
Cc1cnc(CNc2ncncc2-c2ccccc2CN(C)C)cn1 | 0.168
COc1ccccc1CNc1ncncc1-c1ccccc1C | 5.51
CS(=O)(=O)N1CCC2(CC1)CN(c1ccccc1)C2 | 17.6
O=C(c1cnccn1)N1CCC2(CC1)CCN(c1ccncc1)CC2 | 8.09
CCNc1ncc2ncc(=O)n(C[C@H]3CCCO3)c2n1 | 17.2
O=C(c1cnccn1)N1CCC2(CCCN(Cc3ccccc3)C2)CC1 | 17.1
COc1ccccc1CN1CCC2(CC1)CCN(C(=O)c1ccco1)CC2 | 7.5
CN(C)C(=O)c1ccc(-c2nc(NCc3ccccc3)c3ccccc3n2)cc1 | 16.5
O=C(c1cccc(F)c1)N1CCC2(CCCN(c3ccccn3)C2)CC1 | 21.3
CC(C)CN1CCCC2(CCN(C(=O)c3cnccn3)CC2)C1 | 9.23
CN1CCC2(CC1)CCN(C(=O)c1cccc(F)c1)CC2 | 2.59
CC(C)CN1CC2(CCN(S(=O)(=O)c3ccccc3)CC2)C1 | -14.3
CN(C)C(=O)c1ccc(-c2nc(NCc3cccs3)c3ccccc3n2)cc1 | 15.6
N#Cc1ccc(CN2CC3(CCN(C(=O)c4cnccn4)CC3)C2)cc1 | 20.2
CC(C)NC(=O)N1CC[C@@]2(CCCN(S(=O)(=O)c3ccccc3)C2)C1 | -4.67
O=C(c1cccc(F)c1)N1CCC2(CC1)CN(c1ccccn1)C2 | 16
COc1ccc(C(=O)N2CCC3(CCN(Cc4ccc(C#N)cc4)CC3)CC2)cc1 | 21

SMILES | max response [%]
O=C(c1cccc(F)c1)N1CCC2(CCCN(C(c3ccccc3)c3ccccc3)C2)CC1 | 19.7
O=C(c1ccncc1)N1CCC2(CC1)CN(c1ccccn1)C2 | 6.79
COc1ccccc1CN1CCC2(CC1)CCN(S(C)(=O)=O)CC2 | -18.2
Cn1cccc1C(=O)N1CCC[C@@]2(CCN(C(=O)Nc3cccc(F)c3)C2)C1 | 17.3
CC(C)CN1CC[C@@]2(CCCN(C(=O)c3ccco3)C2)C1 | 8.53
COc1ccccc1CN1CCCC2(CCN(S(=O)(=O)c3ccccc3)CC2)C1 | 1.25
Cn1cccc1C(=O)N1CCC2(CCCN(C(c3ccccc3)c3ccccc3)C2)CC1 | 18.7
COC(=O)N1CCC2(CC1)CN(c1ccc(-c3ccccc3)cc1)C2 | 0.422
COCC(=O)N1CCC2(CCCN(Cc3ccc(C#N)cc3)C2)CC1 | 3.44
COCC(=O)N1CCC2(CC1)CCN(c1ncccn1)CC2 | 17.5
O=C(c1ccncc1)N1CCC2(CCCN(Cc3nccs3)C2)CC1 | 11.6
COC(=O)N1CCC2(CCCN(C(=O)Nc3cccc(C#N)c3)C2)CC1 | 23.7
c1ccc(Nc2ncnc3ccc(-c4cccnc4)cc23)cc1 | -13.8
O=C(c1csnn1)N1CCC2(CCN(Cc3cc(C(F)(F)F)cc(C(F)(F)F)c3)CC2)CC1 | 11.7
CN(C)Cc1ccccc1-c1ccc2ncnc(N3CCOCC3)c2c1 | 17.3
O=S(=O)(c1ccccc1)N1CCC2(CC1)CN(c1ccncc1)C2 | -0.685
COC(=O)N1CCC2(CCCN(c3ccccn3)C2)CC1 | 15.8
CC(=O)N1CCC2(CCCN(Cc3ccc(C#N)cc3)C2)CC1 | 18.3
COc1ccccc1CN1CCC2(CC1)CCN(C(=O)c1cccc(F)c1)CC2 | -3.6

Target: Ubiquitin carboxyl-terminal hydrolase 1 (Homo sapiens) (UniProt O94782)
Experiment: Inhibitors of USP1/UAF1: Pilot qHTS (AID 504865);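 note: rhodamine fluorescence freed from ubiquitin-rhodamine substrate followed over time; top concentration of the series differs between compounds; nearly all actives have a fitted effect of over 35% in size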
Details: purified USP1/UAF1, Ub-rhodamine cleavage fluorescence; series mostly up to 54.9 µM
In short: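 Kinetic fluorescence assay: 1nM USP1/UAF1, 15 min compound preincubation, then 150nM Ub-Rho; 480/540 nm.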

Ubiquitin carboxyl-terminal hydrolase 1 (Homo sapiens), sequence (O94782 whole entry, looked up): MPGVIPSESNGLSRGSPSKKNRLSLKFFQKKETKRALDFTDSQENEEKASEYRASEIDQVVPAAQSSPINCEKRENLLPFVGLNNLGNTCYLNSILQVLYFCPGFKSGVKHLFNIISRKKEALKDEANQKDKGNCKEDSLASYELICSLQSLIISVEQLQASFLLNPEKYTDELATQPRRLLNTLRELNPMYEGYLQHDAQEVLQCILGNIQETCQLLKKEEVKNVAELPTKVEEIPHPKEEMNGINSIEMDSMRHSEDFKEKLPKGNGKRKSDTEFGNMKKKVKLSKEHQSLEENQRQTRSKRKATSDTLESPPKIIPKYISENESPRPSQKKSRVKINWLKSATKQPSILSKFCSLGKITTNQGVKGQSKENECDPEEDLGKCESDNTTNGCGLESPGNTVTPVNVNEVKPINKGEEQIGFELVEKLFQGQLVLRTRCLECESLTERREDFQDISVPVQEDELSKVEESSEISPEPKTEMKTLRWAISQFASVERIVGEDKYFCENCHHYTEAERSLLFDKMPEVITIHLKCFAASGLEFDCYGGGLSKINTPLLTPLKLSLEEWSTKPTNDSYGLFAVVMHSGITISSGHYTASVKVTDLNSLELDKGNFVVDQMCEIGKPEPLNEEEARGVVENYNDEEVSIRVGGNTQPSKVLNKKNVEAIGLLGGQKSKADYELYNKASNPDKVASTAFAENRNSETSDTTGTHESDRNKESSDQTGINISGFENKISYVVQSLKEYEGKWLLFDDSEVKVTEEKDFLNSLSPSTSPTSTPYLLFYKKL

SMILES | Potency
Cc1cnc(CNc2ncncc2-c2ccccc2CN(C)C)cn1 | inactive
COc1ccccc1CNc1ncncc1-c1ccccc1C | inactive
CN(C)C(=O)c1ccc(-c2nc(NCc3ccccc3)c3ccccc3n2)cc1 | inactive
CN(C)Cc1ccccc1-c1ccc2ncnc(N3CCOCC3)c2c1 | inactive

Tested on: not listed separately
Experiment: Primary qHTS for small molecule stabilizers of the endoplasmic reticulum resident proteome: Secreted ER Calcium Modulated Protein (SERCaMP) assay (AID 1508630)
Details: SH-SY5Y GLuc-SERCaMP (Gaussia luciferase released on ER calcium loss) secretion, thapsigargin, luminescence; series mostly up to 38.4 µM
In short: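 GLuc-SERCaMP-expressing SH-SY5Y cells, pretreated 16 h with compound, are challenged with thapsigargin to empty ER calcium stores; after 4 h, coelenterazine is added directly to the medium and luminescence is imaged.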

SMILES | outcome
COc1ccc(C(=O)N2CCC3(CC2)CCN(c2ccncc2)CC3)cc1 | inactive
CC(C)CN1CC2(CCN(C(=O)c3csnn3)CC2)C1 | inactive
Cn1cccc1C(=O)N1CCC2(CCCN(C(=O)Nc3cccc(F)c3)C2)CC1 | inactive
Cc1cnc(CNc2ncncc2-c2ccccc2CN(C)C)cn1 | inactive
COc1ccccc1CNc1ncncc1-c1ccccc1C | inactive
CS(=O)(=O)N1CCC2(CC1)CN(c1ccccc1)C2 | inactive
O=C(c1cnccn1)N1CCC2(CC1)CCN(c1ccncc1)CC2 | inactive
CCNc1ncc2ncc(=O)n(C[C@H]3CCCO3)c2n1 | inactive
O=C(c1cnccn1)N1CCC2(CCCN(Cc3ccccc3)C2)CC1 | inactive
COc1ccccc1CN1CCC2(CC1)CCN(C(=O)c1ccco1)CC2 | inactive
CN(C)C(=O)c1ccc(-c2nc(NCc3ccccc3)c3ccccc3n2)cc1 | inactive
O=C(c1cccc(F)c1)N1CCC2(CCCN(c3ccccn3)C2)CC1 | inactive
CC(C)CN1CCCC2(CCN(C(=O)c3cnccn3)CC2)C1 | inactive
CN1CCC2(CC1)CCN(C(=O)c1cccc(F)c1)CC2 | inactive
CC(C)CN1CC2(CCN(S(=O)(=O)c3ccccc3)CC2)C1 | inactive
CN(C)C(=O)c1ccc(-c2nc(NCc3cccs3)c3ccccc3n2)cc1 | inactive
N#Cc1ccc(CN2CC3(CCN(C(=O)c4cnccn4)CC3)C2)cc1 | inactive
CC(C)NC(=O)N1CC[C@@]2(CCCN(S(=O)(=O)c3ccccc3)C2)C1 | inactive
O=C(c1cccc(F)c1)N1CCC2(CC1)CN(c1ccccn1)C2 | inactive
COc1ccc(C(=O)N2CCC3(CCN(Cc4ccc(C#N)cc4)CC3)CC2)cc1 | inactive

SMILES | outcome
O=C(c1cccc(F)c1)N1CCC2(CCCN(C(c3ccccc3)c3ccccc3)C2)CC1 | inactive
O=C(c1ccncc1)N1CCC2(CC1)CN(c1ccccn1)C2 | inactive
COc1ccccc1CN1CCC2(CC1)CCN(S(C)(=O)=O)CC2 | inactive
Cn1cccc1C(=O)N1CCC[C@@]2(CCN(C(=O)Nc3cccc(F)c3)C2)C1 | inactive
CC(C)CN1CC[C@@]2(CCCN(C(=O)c3ccco3)C2)C1 | inactive
COc1ccccc1CN1CCCC2(CCN(S(=O)(=O)c3ccccc3)CC2)C1 | inactive
Cn1cccc1C(=O)N1CCC2(CCCN(C(c3ccccc3)c3ccccc3)C2)CC1 | inactive
COC(=O)N1CCC2(CC1)CN(c1ccc(-c3ccccc3)cc1)C2 | inactive
COCC(=O)N1CCC2(CCCN(Cc3ccc(C#N)cc3)C2)CC1 | inactive
COCC(=O)N1CCC2(CC1)CCN(c1ncccn1)CC2 | inactive
O=C(c1ccncc1)N1CCC2(CCCN(Cc3nccs3)C2)CC1 | inactive
COC(=O)N1CCC2(CCCN(C(=O)Nc3cccc(C#N)c3)C2)CC1 | inactive
c1ccc(Nc2ncnc3ccc(-c4cccnc4)cc23)cc1 | inactive
O=C(c1csnn1)N1CCC2(CCN(Cc3cc(C(F)(F)F)cc(C(F)(F)F)c3)CC2)CC1 | inactive
CN(C)Cc1ccccc1-c1ccc2ncnc(N3CCOCC3)c2c1 | inactive
O=S(=O)(c1ccccc1)N1CCC2(CC1)CN(c1ccncc1)C2 | inactive
COC(=O)N1CCC2(CCCN(c3ccccn3)C2)CC1 | inactive
CC(=O)N1CCC2(CCCN(Cc3ccc(C#N)cc3)C2)CC1 | inactive
COc1ccccc1CN1CCC2(CC1)CCN(C(=O)c1cccc(F)c1)CC2 | inactive
